Screening results as filed in PubChem BioAssay.
Shown are actives, neighbours in structure and some others; about 1.6% of the full set was active somewhere.
FUS suppressor = FUS proteinopathy suppression in yeast; actives 0.24% (n = 390,000); AID 1347120; S. cerevisiae FUS-expressing, growth rescue, OD600, 24 h; Potency, µM (titrated, usually from 76.6 µM), usual class: activators;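 note: plate controls were DMSO vehicle for no effect and reference control for full effect; nearly all actives have a fitted effect of over 55% in size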
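Yeast FUS proteinopathy model; galactose-induced FUS (2%), starting OD 0.005. Cpds in dilution series, 24hr, 30C, 99% humidity. Abs 600 nm growth. Pos ctrl CP55940 (top 92uM final); neg ctrl DMSO.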
12-LOX inh = inhibitors of human 12S-lipoxygenase ALOX12; P18054; purified 12hLO, xylenol orange hydroperoxide absorbance; Potency, µM (highest dose often 108 µM), without a hit: top-dose activity change, negative = inhibition, usual class: inhibitors; actives 1.1% (n = 580,000); AID 1671190; note: % is set by controls: 0 for no effect and ±100 for the full control effect
Target sequence (P18054 whole entry, looked up): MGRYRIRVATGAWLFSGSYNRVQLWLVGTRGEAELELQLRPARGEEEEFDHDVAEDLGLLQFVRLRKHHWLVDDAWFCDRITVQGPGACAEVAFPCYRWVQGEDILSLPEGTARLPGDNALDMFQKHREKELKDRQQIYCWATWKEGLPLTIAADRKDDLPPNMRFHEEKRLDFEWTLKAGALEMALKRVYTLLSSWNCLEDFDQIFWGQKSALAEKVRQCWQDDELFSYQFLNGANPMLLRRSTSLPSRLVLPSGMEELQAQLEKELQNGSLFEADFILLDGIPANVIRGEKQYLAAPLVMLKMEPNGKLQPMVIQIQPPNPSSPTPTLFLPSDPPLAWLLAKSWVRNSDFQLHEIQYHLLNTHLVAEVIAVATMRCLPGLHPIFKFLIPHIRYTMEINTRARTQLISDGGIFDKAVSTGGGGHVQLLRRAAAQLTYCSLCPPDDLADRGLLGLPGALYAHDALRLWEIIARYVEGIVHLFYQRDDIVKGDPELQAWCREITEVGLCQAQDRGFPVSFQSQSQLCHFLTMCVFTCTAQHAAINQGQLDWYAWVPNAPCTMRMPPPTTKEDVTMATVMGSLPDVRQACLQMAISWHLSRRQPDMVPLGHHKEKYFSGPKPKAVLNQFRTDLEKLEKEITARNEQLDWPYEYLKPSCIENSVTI
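Purified human 12hLO (150 nM final) in 25 mM Hepes, 0.01% Triton X-100, pH 7.0 was preincubated 15 min at room temperature with compound. Then 40 uM arachidonic acid was added, 30 min. Hydroperoxide was read by Fe-XO absorbance ratio 573/405 nm.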
gsp antagonist = gsp mutant antagonism; actives 0.4% (n = 340,000); gsp-mutant cells, cAMP HTRF, 30 min; Potency, µM (doses to about 76.9 µM), without a hit: top-dose activity change, negative = inhibition, actives largely listed as inhibitors; calls by dose curve; cell line not stated here;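 note: intracellular cAMP measured with PDE inhibitor Ro 20-1724 present during compound exposure; % is set by controls: 0 for no effect and ±100 for the full control effect; nearly all actives have a fitted effect of over 65% in size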
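HTRF cAMP read-out (cAMP-d2 plus anti-cAMP antibody-K in lysis buffer, 30 min RT). Before lysis, cells are exposed to compounds with […] for 30 min at 37C in DPBS containing Ca/Mg, BSA and Tween 20.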
Mito fusion yeast = inhibitors of mitochondrial division or activators of mitochondrial fusion; S. cerevisiae fusion-defective mutant growth rescue, CellTiterGlo 48 h; Potency, µM (top dose mostly 46.1 µM), for inactives: top-dose growth rescue (activation), actives largely listed as activators; actives 0.23% (n = 320,000); AID 485298; note: % of control where 0% means no effect; nearly all actives have a fitted effect of over 45% in size
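Growth-rescue viability read-out: after 48 h at the non-permissive 37C in glycerol/ethanol YPEG, yeast mitochondrial fusion mutants are measured by CellTiterGlo luminescence; compounds (23 nl pinned per well) restoring growth score as division inhibitors or fusion activators.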
gsp ag = gsp mutant agonism; Potency, µM (doses to about 76.9 µM), for the others: at the top dose activation (cAMP increase), actives largely listed as activators; actives 0.13% (n = 340,000); gsp mutant cells, cAMP HTRF, 30 min; active = well fitted activation curve with a large enough effect; inconclusive = small, poorly fitted or top-dose-only effect, or another doubt; inactive = no such curve, though single readings can be large or run the other way; cell line not stated here;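 note: phosphodiesterase inhibitor Ro 20-1724 added with compounds to block cAMP breakdown; nearly all actives have a fitted effect of over 60% in size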
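Cells stably selected in G418 were plated at 2000/well, grown 16-24 hr, then given compounds in DMSO with the PDE inhibitor […] (300 uM solution added) for 30 min at 37C; cAMP was read by HTRF.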
* = called active by the depositor; i = inactive; u = inconclusive; x = no result shown; ! = a repeat was not active; [ ] = dose if it differs, or a comment. Unless noted, calls come from the whole dose curve; as a rule, active = well fitted curve in the direction sought with a large enough effect; inconclusive = small, poorly fitted or top-dose-only effect, or another doubt; inactive = no such curve, though single readings can be large; an effect the other way counts as inactive or inconclusive. Potency is the fitted concentration of half-maximal effect.

SMILES | FUS suppressor | 12-LOX inh | gsp antagonist | Mito fusion yeast | gsp ag
COc1ccccc1Nc1nc(-c2ccc3c(c2)CC(C)N3S(C)(=O)=O)cs1 (configuration not stated) | x | 39.8µM* | x | x | x
CC(C)n1nc(C(=O)Nc2cccc(S(=O)(=O)NC3=NCCC3)c2)c2ccccc2c1=O | x | -5.6% | x | x | x
CC(C)C(=O)N1CCN(c2ccc(NC(=O)c3cccs3)cc2)CC1 | i | 0.0% | u | 2.7% | 10.8%
COC(=O)c1ccc(/C=C2/SC(=S)N(CCC(=O)N3CCOCC3)C2=O)cc1 | i | -21.1% | 50.1µM* | 0.7% | -25.5%
COc1cccc(O)c1CN1CCC(C(Cc2ccc(F)cc2)N(C)Cc2cn(C)nc2C)CC1 (configuration not stated) | x | 6.9% | x | x | x
Cc1ccc(SCC(=O)c2ccc(S(C)(=O)=O)cc2)cc1 | x | -1.3% | x | x | x
O=C(CSc1ccc2nnc(-c3ccncc3)n2n1)Nc1ccc2c(c1)OCCO2 | i | 1.7% | 8.9% | -0.7% | u
NC(=S)N/N=C/c1ccc(-c2cc(Cl)cc(Cl)c2)o1 | i | 39.8µM* | -5.5% | 23.8% | 9.7%
Cc1ccc(NC(=S)/C(C#N)=C2/Nc3ccccc3S2)cc1 | u | 12.6µM* | x | x | -52.4%
O=C(CC(c1ccccc1)c1ccccc1O)NCc1ccccc1Cl (configuration not stated) | i | -21.8% | 35.5µM* | u | 0.0%
O=C(O)Cc1sc(Nc2ccc(Cl)cc2)nc1-c1cccs1 | u | 14.1µM* | -16.6% | -4.2% | -21.3%
Cc1ccc(C(=O)Nc2ccccc2SC2CCCC2)cn1 | x | -9.8% | x | x | x
CCOc1cccc(C(=O)NC(=S)Nc2cccc(C)c2)c1 | i | 20µM* | 5.7% | 0.6% | 0.2%
COc1ccccc1-c1cc(NCc2cnc(C)cn2)ncn1 | x | 5.62µM* | x | x | x
Cc1ccc(-c2c(C)sc3nc[nH]c(=O)c23)cc1C | i | 13.6% | -12.4% | 0.2% | 6.1%[15.4 µM]
CC(=O)NC1(C)CCN(Cc2ccccc2-c2ccc3ccccc3c2)C1 (configuration not stated) | x | 31.6µM* | x | x | x
Cc1ccc(C(=O)C(Sc2ccc3c(c2)OCCO3)c2ccc(C)cc2)cc1 (configuration not stated) | x | -4.2% | x | x | x
CCCCC1=CC2=CC(=O)C(C)(OC(=O)CC)C(=O)C2=CN1CCc1ccc(Br)cc1 (configuration not stated) | i | 39.8µM* | -7.0% | -6.4% | x
CCOc1ccc(C2=NNC(c3cccs3)=Nc3ccc(OC)cc32)cc1 | 17.8µM* | -5.9% | -17.4% | 8.7% | 20.3%
C=CCn1c(CCc2cc(C(C)(C)C)c(O)c(C(C)(C)C)c2)n[nH]c1=S | u | 35.5µM* | -34.8% | -7.1% | 3.5%[15.4 µM]
CC1(C)CC(=O)C2=C(C1)Nc1cc3c(cc1C2c1ccc2c(c1)OCO2)OCO3 (configuration not stated) | 35.5µM* | u | -4.4% | 2.8% | -5.2%
COc1ccc(CN2C(=O)c3cccnc3C2=O)cc1S(=O)(=O)NCc1ccccc1 | i | 4.0% | 13.7% | 4.0% | u
CN(C)S(=O)(=O)c1ccc(-c2nc(C#N)c(N3CCCCCC3)o2)cc1 | x | -10.8% | x | x | x
O=C(OCc1csc(-c2ccccc2)n1)c1ccc(S(=O)(=O)N2CCOCC2)cc1 | x | 2.5% | x | x | x
COc1ccc2oc(=O)c(C(=O)Nc3cccc(C(C)=O)c3)cc2c1 | i | 0.0% | -12.0% | 0.0% | u
SMILES | FUS suppressor | 12-LOX inh | gsp antagonist | Mito fusion yeast | gsp ag
Cc1ccc(Nc2nc(-c3cccc(N4C(=O)c5ccccc5C4=O)c3)cs2)cc1 | x | 17.8µM* | x | x | x
COc1ccc(-c2nc3cc(NC(=O)c4ccccc4Cl)ccc3o2)cc1OC | x | 27.0% | x | x | x
O=C(c1ccc(F)cc1)N(c1ccccc1F)C(CCc1ccccc1)c1nc2ccccc2[nH]1 (configuration not stated) | x | 5.01µM* | x | x | x
C=CC[C@@H](CC(=O)N[C@@H](CO)Cc1ccccc1)C(=O)N[C@@H](C)COC(=O)[C@@H](CC=C)Cc1ccc(F)cc1 | 17.8µM* | 4.7% | -1.5% | x | u
O=C(CNc1cc(Cl)ccc1N1CCOCC1)Nc1ccccc1C(=O)c1ccccc1 | x | 1.5% | x | x | x
CC1CCCC2(C1)NC(=S)N(c1ccccc1)N2 (configuration not stated) | x | u | 6.5% | 2.3% | -0.4%
